Compound activity from PubChem BioAssay.
RORgamma inh: blocks mouse ROR gamma transcriptional activity | Drosophila S2 Gal4-RORgamma UAS-luciferase reporter, 20 h | Potency, µM (highest dose often 53.6 µM), usual class: inhibitors | 310,000 compounds, 5.4% hits | AID 2551; further: nearly all actives have a fitted effect of over 60% in size
Target sequence (P51450 whole entry, looked up, the tested form may be a part): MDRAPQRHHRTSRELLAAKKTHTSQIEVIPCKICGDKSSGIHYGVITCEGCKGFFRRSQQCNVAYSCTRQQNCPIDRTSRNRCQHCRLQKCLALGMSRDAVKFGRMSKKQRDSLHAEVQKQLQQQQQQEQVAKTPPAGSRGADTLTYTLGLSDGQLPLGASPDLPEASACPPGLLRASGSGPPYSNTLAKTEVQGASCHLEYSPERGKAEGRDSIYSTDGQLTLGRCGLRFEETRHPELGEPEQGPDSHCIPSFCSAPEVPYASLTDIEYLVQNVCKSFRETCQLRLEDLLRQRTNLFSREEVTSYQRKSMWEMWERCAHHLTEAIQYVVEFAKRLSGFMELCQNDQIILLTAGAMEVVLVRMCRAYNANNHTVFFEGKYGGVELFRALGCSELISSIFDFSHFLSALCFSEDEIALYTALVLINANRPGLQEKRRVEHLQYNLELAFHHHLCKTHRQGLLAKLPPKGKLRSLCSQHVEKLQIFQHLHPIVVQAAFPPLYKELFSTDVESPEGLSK
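Schneider cells (Drosophila), stable Gal4 DBD–ROR gamma + UAS-luc; 1 hr cmpd preincubation; Cu2+ induction 700 uM final; 20 hr ambient; luminescence.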
KinaseGlo FLuc: counter-screen: inhibitors of Kinase-Glo firefly luciferase; Q27757; Potency, µM (series often up to 38.3 µM), actives largely listed as inhibitors; Kinase-Glo luciferase, ATP luminescence, 8 min; 200,000 compounds, 0.28% hits; further: nearly all actives have a fitted effect of over 60% in size
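Compound is pinned into ATP-containing buffer (10 uM ATP, imidazole pH 7.2, 7 mM MgCl2). Kinase-Glo luciferase reagent is then added. Light output is recorded following an 8-min room-temperature incubation.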
VP16 counter: inhibits Gal4-VP16 luciferase reporter, ROR gamma counter-screen | 310,000 compounds, 3.5% hits | Drosophila S2 Gal4-VP16 UAS-luciferase, luminescence, 20 h | Potency, µM (titrated, usually from 53.6 µM), hits mostly inhibitors;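 further: Gal4-VP16 expression switched on by copper sulfate through the metallothionein promoter; nearly all actives have a fitted effect of over 50% in size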
Each line names hits and unclear results; the compound was inactive in the other large screens. Rows were chosen to be rich in hits. Some 6.2% of all compounds tested hit in one or more screens of this group. The call rests on the fitted dose curve; in most records, active means well fitted curve in the direction sought with a large enough effect; inconclusive means small, poorly fitted or top-dose-only effect, or another doubt; inactive means no such curve, though single readings can be large; an effect the other way counts as inactive or inconclusive.

Cc1n[nH]c(C)c1CN(C)C(=O)C1CCC(=O)N(CC2CCCCC2)C1 (configuration not stated)	none (no result: KinaseGlo FLuc)
O=C(NCc1ccccn1)Nc1ccc(Br)cc1Cl	none (no result: KinaseGlo FLuc)
COc1ccc(/C(C)=N/NC(=S)NCc2ccco2)cc1	RORgamma inh 2.82µM, VP16 counter 5.62µM
Cc1ccc2nc(-c3ccncc3)[nH]c2c1	none (no result: KinaseGlo FLuc)
O=S(=O)(c1ccccc1)C1(C2CC(c3ccccc3)=NO2)CC(O)C1 (configuration not stated)	none (no result: KinaseGlo FLuc)
N#C/C(=C(/O)c1ccco1)c1nc2ccccc2s1	RORgamma inh inconclusive
COc1ccc(CC(=O)Nc2ccc(C(=O)Nc3ccccc3C(=O)O)cc2)cc1OC	none
COc1ccccc1CNc1cc(C)ccc1C	none
COc1ccccc1C1CC(c2ccccc2)=NN1C(=S)Nc1ccccc1 (configuration not stated)	none
Cc1ccc(C)c(NC(=S)NC(NC(=O)OCc2ccccc2)C(Cl)(Cl)Cl)c1 (configuration not stated)	RORgamma inh 14.1µM, VP16 counter inconclusive
CCNc1nc(OCC)nc(N2CCC(Cc3ccccc3)CC2)n1	RORgamma inh 5.62µM, VP16 counter 3.98µM
Nc1nonc1-n1nnc(C(=O)N/N=C/c2ccc(OCc3ccc(F)cc3)cc2)c1COc1ccccc1	RORgamma inh 7.08µM, VP16 counter inconclusive (no result: KinaseGlo FLuc)
Cc1nc2nc(-c3ccc(Cl)cc3)cn2nc1C	KinaseGlo FLuc inconclusive, VP16 counter inconclusive
NCCCCCc1cnc[nH]1	none
O=C(NNC(=O)c1ccc2ccccc2c1O)c1ccccc1Cl	RORgamma inh inconclusive
COc1ccc(O[C@H]2C=C[C@@H](c3ccccc3)O[C@H]2COC(=O)CC/C(C)=N\OC[C@@H](O)[C@H]2O[C@H]3OC(C)(C)O[C@H]3[C@@H]2O)cc1	none (no result: KinaseGlo FLuc)
CCOC(=O)N1CCN(C(=O)c2ccc3c(c2)sc2nc(-c4ccc(OC)cc4)cn23)CC1	none
COc1ccc(S(=O)(=O)NC(CC(=O)NCC2CCCO2)c2ccco2)cc1 (configuration not stated)	VP16 counter 22.4µM
Cc1nc2c(-c3ccc(F)cc3)cnn2c(N)c1-c1ccc(F)cc1	none (no result: KinaseGlo FLuc)
C=CCn1c(COc2ccc(CC)cc2)nnc1SC/C(O)=C(\C#N)c1nc2ccccc2[nH]1	RORgamma inh 11µM, VP16 counter inconclusive
Cc1cc(C)cc(NC(=S)N=Nc2c(O)n(C)c3ccc(S(=O)(=O)N4CCOCC4)cc23)c1	RORgamma inh inconclusive
FC(F)(F)c1nnc(-c2ccccc2)nc1Sc1ccccc1	RORgamma inh inconclusive, VP16 counter inconclusive
CC(C)NS(=O)(=O)c1ccc(Oc2ncc(C(F)(F)F)cc2Cl)cc1	RORgamma inh inconclusive
O=C(CSc1ccccc1)Nc1ccc(-c2nc3ccccc3[nH]2)cc1	RORgamma inh inconclusive, VP16 counter inconclusive
O=C(COc1ccc(Cl)cc1Cl)N/N=C/CCc1ccccc1	none
Cc1ccc(NC(=S)NCCSc2ccc(Cl)cc2)cc1	RORgamma inh 0.79µM, VP16 counter 0.89µM
CNC(=O)CSc1cn(CC(=O)N(C(C)C)C(C)C)c2ccccc12	none
Cc1sc2ncnc(NCC(c3ccccc3)N(C)C)c2c1C (configuration not stated)	none (no result: KinaseGlo FLuc)
CCCCC/C=C\C/C=C\C/C=C\C=C\[C@@H](O)CCCC(=O)O	none
CC(=O)Nc1nc(NCc2ccccc2Cl)n(-c2ccccc2)n1	none (no result: KinaseGlo FLuc)
Cc1ccc(NC(=O)NCC2CCN(Cc3cccc(Cl)c3)CC2)cc1Cl	RORgamma inh 20µM
O=C(COc1ccc(-c2ccccc2)cc1)N1CCCC1	none
COc1ccc(NC(=S)NC(=O)/C=C/c2ccccc2)cc1	RORgamma inh 7.1µM, VP16 counter 7.1µM (no result: KinaseGlo FLuc)
COc1cc(C2=NOC(C(=O)Nc3c(C)n(C)n(-c4ccccc4)c3=O)C2)cc(OC)c1OC (configuration not stated)	none (no result: KinaseGlo FLuc)
Cc1occc1C(=O)N/N=C/C=C/c1ccccc1	RORgamma inh 7.08µM, VP16 counter inconclusive
O=c1[nH]nc(Cc2ccc(-c3cccc(Cl)c3)o2)c2ccccc12	none
COc1ccc(C(=O)NC(=S)N2CCC(C)CC2)cc1	RORgamma inh 1.41µM, VP16 counter 3.98µM
CC(=O)c1cccc(NC(=O)NCCc2ccc(Cl)cc2)c1	none (no result: KinaseGlo FLuc)
Cn1c(CNC(=O)c2cccs2)nnc1SCC(=O)Nc1ccccc1	none
O=[N+]([O-])c1ccccc1/C=C/C=N/n1c(-c2ccccc2F)n[nH]c1=S	RORgamma inh 14µM (no result: KinaseGlo FLuc)
COc1ccc2c(c1)sc1nc(-c3ccccc3)cn12	RORgamma inh 1.6µM, KinaseGlo FLuc 10µM, VP16 counter 2µM
C/C(=N\NC(=S)NCCc1ccccc1)c1cccs1	RORgamma inh 4.5µM, VP16 counter 1.4µM
COC(=O)[C@@H]1C[C@H]2CC[C@H](O)C[C@H]2N1Cc1ccccc1OS(=O)(=O)c1ccc(C)cc1	none
CCOC(=O)N1CCC(N2Cc3cccc(C(=O)NCc4ccccn4)c3C2=O)CC1	none
COc1ccc(C(=O)N/N=C/c2ccccc2OC(=O)c2ccccc2)cc1	RORgamma inh 3.5µM, VP16 counter 5µM (no result: KinaseGlo FLuc)
O=C(O)c1ccc2c(c1)C(=O)N([C@H](Cc1ccc(O)c(O)c1)C(=O)O)C2=O	none (no result: KinaseGlo FLuc)
CN(C)Cc1nc2ccccc2c(=O)n1Cc1nc(-c2cccc([N+](=O)[O-])c2)cs1	none
C/C(CC(=O)Nc1cc(Cl)ccc1Cl)=N\NC(=O)c1ccccc1Br	RORgamma inh inconclusive
C/C(=N\NC(=O)c1ccccc1)c1c(C)[nH]n(-c2ccccc2)c1=O	RORgamma inh 0.891µM, VP16 counter 1.26µM (no result: KinaseGlo FLuc)
COc1ccc(C(=O)N2CCC3(CCCN(C(=O)Nc4cccc(C#N)c4)C3)CC2)cc1	none
CCCCCOc1ccc(C(=O)Nc2ccc(S(=O)(=O)Nc3cc(C)on3)cc2)cc1	none (no result: KinaseGlo FLuc)
Cc1[nH]c2ccc(-c3n[nH]c(=S)n3Cc3ccccc3)cc2c1C	RORgamma inh 10µM
O=[N+]([O-])c1c(Nc2ccccc2O)ccc2nonc12	none
CC1CN(S(=O)(=O)c2ccc(C(=O)Nc3ccc(S(=O)(=O)Nc4ncccn4)cc3)cc2)CC(C)O1 (configuration not stated)	none
COc1ccc(C2CC(=O)c3c(O)cc(O[C@H]4OC(COC5OC(C)C(O)C(O)[C@@H]5O)C(O)C(O)C4O)cc3O2)cc1O (some centres not stated)	none
CC(C)C[C@H](NC(=O)[C@H](CCCCN)NC(=O)CNC(=O)[C@H](CC(C)C)NC(=O)[C@@H](N)C(C)C)C(=O)N[C@@H](CO)C(=O)N[C@@H](CCC(N)=O)C(=O)N[C@@H](CCC(=O)O)C(=O)N[C@@H](CC(C)C)C(=O)N[C@@H](Cc1cnc[nH]1)C(=O)N[C@@H](CCCCN)C(=O)N[C@@H](CC(C)C)C(=O)N[C@@H](CCC(N)=O)C(=O)N[C@H](C(=O)N[C@@H](Cc1ccc(O)cc1)C(=O)N1CCC[C@H]1C(=O)N[C@@H](CCCNC(=N)N)C(=O)N[C@H](C(=O)N[C@@H](CC(N)=O)C(=O)N[C@H](C(=O)NCC(=O)N[C@@H](CO)C(=O)NCC(=O)N[C@H](C(=O)N1CCC[C@H]1C(N)=O)[C@@H](C)O)[C@@H](C)O)[C@@H](C)O)[C@@H](C)O	none (no result: KinaseGlo FLuc)
COC(CNS(=O)(=O)c1cc2c3c(c1)CCN3C(=O)CC2)OC	none (no result: KinaseGlo FLuc)
CCCCC1=CC2=CC(=O)C(C)(OC(=O)CC)C(=O)C2=CN1CCCN(CC)CC (configuration not stated)	none (no result: RORgamma inh, VP16 counter)
CCOc1cc2[nH]c(=S)n(Cc3ccc(C)o3)c(=O)c2cc1OCC	RORgamma inh 7.1µM, VP16 counter 11µM
c1ccc(-c2cccc(N3CCC4(CCNCC4)CC3)c2)cc1	RORgamma inh inconclusive
Cn1c(/C(C#N)=C(\O)c2cccc(F)c2)nc2ccccc21	RORgamma inh 7.1µM, VP16 counter 7.1µM (no result: KinaseGlo FLuc)
Cc1sc2ncnc(SCc3ccc(C(=O)O)cc3)c2c1C	none
COc1ccc(C(=O)NC(=S)Nc2cc3oc4ccccc4c3cc2OC)cc1	RORgamma inh inconclusive
